Reference: the OligoGym collection

What follows are sequences tested against CDCA8 (assay: pooled miR-30 sensor sort-seq; sequence = guide strand). Settings: shRNA.

Row | Sequence | sensor-assay potency score (higher = more potent)
1 | TATCATTTCATCTACCTGTATT | -1.16
2 | TTCATCTACCTGTATTACCTTT | -0.507
3 | TTGCTTGATTCGTATTTCCACT | -0.831
4 | TTCGTATTTCCACTTCACGGTC | -0.813
5 | TCTACCTGTATTACCTTTCGTG | -0.22
6 | TTTGCTGTCAGCAAGAGGGCTG | -0.00778
7 | TATCTGAGCCTAAACCTCCCGG | -0.819
8 | TTACCTTTCGTGTTTTGGCAGA | -0.552
9 | TAAACATAAAACACTGCTCCAC | -0.305
10 | TTGGTCTTCAGTAAACAGGGAT | -0.3
11 | TTCACGGTCGAAGTCTTTCAGA | -1.11

These sequences were tested against CDH19 in the same assay as above. Settings: shRNA.

Row | Sequence | sensor-assay potency score (higher = more potent)
12 | TTATCTATGATTGTAAAACTTG | -0.902
13 | TAGTCTGAATTACCTGACCAGA | -1.28
14 | TTGTTCCAGACAACGCTCCTGG | -0.175
15 | TATTGGAATATATTCTCTCTGA | -0.596
16 | TTCATTGTCATTGATATCCGAA | 0.271
17 | ATCAGTATTAGCTTCTTCGAGC | -1.26
18 | TAACTTTTGCTCTAATACCGTA | -0.771
19 | TTTCTCAGGAAATAGAATCTGT | 0.0652
20 | TTTTCCAGAATGAATTTCCTGA | -0.246
